Inconclusive results are not listed. A call without a number means that no potency is given here. Activity calls are given as the source filed them. Calls come from the whole dose curve; as a rule, active = well fitted inhibition curve with a large enough effect; inconclusive = small, poorly fitted or top-dose-only effect; inactive = flat fitted curve, though single readings scatter.

Calcium and integrin-binding protein 1 (Homo sapiens), sequence (Q99828 whole entry, looked up): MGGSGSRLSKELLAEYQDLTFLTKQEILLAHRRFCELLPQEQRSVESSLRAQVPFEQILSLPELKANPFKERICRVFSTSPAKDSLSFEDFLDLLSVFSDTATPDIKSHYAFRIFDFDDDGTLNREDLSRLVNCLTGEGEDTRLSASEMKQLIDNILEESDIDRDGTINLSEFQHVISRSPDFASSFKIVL

In the assay the target is Calcium and integrin-binding protein 1 (Homo sapiens) (UniProt Q99828). Nature of the assay: Primary qHTS for Identification of Calcium Integrin Binding Protein 1 (CIB1) Competitor (AID 1508620). Note: top concentration of the series differs between compounds. The settings on record: CIB1-GST / FITC-alphaIIb peptide fluorescence polarization; series mostly up to 114 µM. In a few lines:
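Fluorescence polarization competition: GST-tagged CIB1 (1 uM final) preincubated with compound 15 min at room temperature, then FITC-labelled alphaIIb peptide (100 nM final) added. After 15 min at room temperature, polarization read at Ex 480/Em 540.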
Background: Quantitative high-throughput screening tests each substance at several concentrations.
Turning to `CC(C)c1cc2c(c(O)c1O)[C@@]13CCCC(C)(C)[C@@H]1[C@H](OC3=O)C2=O`, the Potency result is “inactive”.
As to `CS(=O)(=O)NCC1CCC(Nc2nc3c(s2)CCSc2ccccc2-3)CC1` (stereo unspecified), the Potency result was “inactive”.
For the compound `O=C1C=CC(O)(/C=C/C(=O)OC[C@H]2O[C@@H](Oc3ccc(O)cc3)[C@H](O)[C@@H](O)[C@@H]2O)C=C1`, the Potency result was “inactive”.
On to `CC(=O)O[C@@H]1CC(C)=C2[C@H]1[C@H](C)CC[C@H]2/C=C(\C)C(=O)O`, for which the Potency result was “inactive”.
Consider `Cc1ccc(F)cc1C(=O)Nc1ccc(C(=O)N2Cc3cccn3Cc3ccccc32)c(Cl)c1`, for which the Potency result is “inactive”.
`CC(C)=C/C=C\[C@H](C)[C@H]1CC[C@]2(C)C[C@@H]3C(C)=CC(=O)C3/C(CO)=C\C[C@@H]12` (stereo partly specified): the Potency result is “inactive”.
For the compound `CN1CCN(C(=O)c2ccc3cc(CCNc4ncnc5ccc(C#N)cc45)ccc3c2)CC1`, the Potency result is “inactive”.
Same read-out and setting: with `CC1=CCC2C(C)(C)CCC[C@]2(C)[C@@]12CC[C@](C)(CC(=O)O)O2` (stereo partly specified) the entry was “inactive”.
With `C=C1CCC2C(C)(C)C(O)CCC2(C)C1CCC(C)CCO` (stereo unspecified), the Potency result is “inactive”.
As for `Cc1cc(Nc2nc(NC(C)c3ncc(F)cn3)ncc2Cl)n[nH]1` (stereo unspecified), the Potency entry was “inactive”.
`COc1nc2sc(C(=O)NC3CC3)c(N)c2c(C)c1Cl`: the Potency result is “inactive”.
For the compound `COC(=O)[C@H](O)[C@H]1C(C)(C)[C@H](OC(=O)C(C)C)[C@@]2(O)C(=O)[C@]1(C)C1CC[C@]3(C)C(CC(=O)O[C@H]3c3ccoc3)[C@]13O[C@@H]32` (stereo partly specified), the Potency result is “inactive”.
With `CC(C)/C=C1\NC(=O)C(C(C)C)n2c1nc1c(c2=O)C=CC=CO1` (stereo unspecified), the Potency entry is “inactive”.
On to `C[C@@H]1O[C@@H](O[C@H]2[C@H](OC(=O)[C@]34CCC(C)(C)C[C@H]3C3=CCC5[C@@]6(C)C[C@H](O)[C@H](O[C@@H]7O[C@H](CO)[C@@H](O)[C@H](O)[C@H]7O)[C@@](C)(CO)C6[C@H](O)C[C@@]5(C)[C@]3(C)C[C@H]4O)OC[C@H](O)[C@@H]2O)[C@H](O)[C@H](O)[C@H]1O[C@@H]1OC[C@@H](O)[C@H](O[C@H]2OC[C@](O)(CO)[C@H]2O)[C@H]1O` (stereo partly specified), for which the activity change, negative = inhibition was 3.47% [at 12.4 µM] (inactive).
As to `O=S(=O)(Nc1ccccn1)c1ccc(N=Cc2c(O)[nH]c3ccc4ncsc4c23)cc1`, the Potency result was “inactive”.
`O=C(O)CCCCCC[C@H]1C(=O)NC(=O)N1CC[C@@H](O)C1CCCCC1`: the Potency entry was “inactive”.
Same read-out and setting: the value for `CO[C@H]1C[C@@H]2CC[C@@H](C)[C@@](O)(O2)C(=O)C(=O)N2CCCC[C@H]2C(=O)O[C@H]([C@H](C)C[C@@H]2CC[C@H](n3cnnn3)[C@H](OC)C2)CC(=O)[C@H](C)/C=C(\C)[C@@H](O)[C@@H](OC)C(=O)[C@H](C)C[C@H](C)/C=C/C=C/C=C/1C` was “inactive”.
As for `O=C(O)COCCN1CCN([C@H](c2ccccc2)c2ccc(Cl)cc2)CC1`, the Potency entry was “inactive”.
With `COc1ccc(C2COc3cc(O)ccc3C2)c(O)c1` (stereo unspecified), the Potency entry was “inactive”.
The same measure, in the same setting: the value for `C=C1[C@H](OC(C)=O)[C@H]2[C@@H](OC(C)=O)[C@](C)(OC(C)=O)C[C@]2(OC(C)=O)C(=O)[C@H](C)/C=C/C(C)(C)C(=O)[C@H](OC(=O)C(C)C)[C@H]1OC(C)=O` was “inactive”.
As for `C=CC(C)(O)CC/C=C(\C)C(=O)OC1C(O)C(CO)OC(OC(=O)C23CCC(C)(C)CC2C2=CCC4C5(C)CCC(OC6OC(COC7OCC(OC(C)=O)C(O)C7OC7OC(COC(C)=O)C(O)C(O)C7O)C(O)C(O)C6O)C(C)(C)C5CCC4(C)C2(C)C(O)C3O)C1OC1OCC(OC2OCC(O)C(OC3OCC(O)C(O)C3O)C2O)C(O)C1O` (stereo unspecified), the activity change, negative = inhibition is 3.39% [at 12.4 µM] (inactive).
Regarding `C=CC1C(OC2OC(CO)C(O)C(O)C2O)OC=C(C(=O)OC)C1CC(=O)OCC1C(C)C(O)CC1C(CO)COC(=O)CC1C(C(=O)O)=COC(OC2OC(CO)C(O)C(O)C2O)/C1=C\C` (stereo unspecified), the Potency entry is “inactive”.
The same measure, in the same setting: the value for `CC(C)(C)NC(=O)[C@@H](c1cccnc1)N(C(=O)c1ccco1)c1ccc(C(C)(C)C)cc1` was “inactive”; that for `COC1C(=O)CCC2(CO2)C1(O)C1(C)OC1CC=C(C)C` (stereo unspecified) was “inactive”.
In the case of `COC(=O)[C@@]1(c2ccc(C)cc2)C[C@H]1CN1CCC(O)(c2ccccc2)CC1`, the Potency entry was “inactive”.
Regarding `C=C1C(=O)OC2CC3(C)C(CC12)C(C)=CC(O)C3OC(C)=O` (stereo unspecified), the Potency entry was “inactive”.
On the same count and under the same terms, the value for `C=C1C(=O)OC2C1C(O)CC1(C)C(O)CCC(C=O)C21` (stereo unspecified) was “inactive”.
`COc1ccc([C@@]2(O)c3c(ccc(CC=C(C)C)c3O)NC(=O)[C@@H]2OC)cc1`: the Potency result is “inactive”.
Consider `C=C1CCC2C(C(C)(C)O)CCC2(C)CC(O)C(=C)CCC1O` (stereo unspecified), for which the Potency entry was “inactive”.
With `OC[C@@]1(O)CO[C@@H](OC[C@H]2O[C@@H](Oc3c[nH]c4ccccc34)[C@H](O)[C@@H](O)[C@@H]2O)[C@@H]1O`, the Potency entry was “inactive”.
With `CC(C)[N+]1(C)C2CCC1CC(OC(=O)C(CO)c1ccccc1)C2` (stereo unspecified), the Potency result was “inactive”.

(Values after PubChem BioAssay (NCATS).)
